{"source": "PubChem BioAssay AID493084", "about": "(National Center for Advancing Translational Sciences (NCATS), 2011)", "note": "Values joined by “and” are separate entries in the source; they are usually repeats but may differ in a detail not shown here. Equal entries are not always repeated. The campaign covered roughly 360,000 compounds. About 650 (0.18%) were called active. Shown is part of a subset that was picked to be rich in actives. A number with no mark means an inactive call. No stated cut-off is given here; in the data, active means activation above about 30%; inactive means the rest.", "data": [{"target": "Thyrotropin-releasing hormone receptor (Homo sapiens) (UniProt P34981)", "sequence (P34981 whole entry, looked up)": "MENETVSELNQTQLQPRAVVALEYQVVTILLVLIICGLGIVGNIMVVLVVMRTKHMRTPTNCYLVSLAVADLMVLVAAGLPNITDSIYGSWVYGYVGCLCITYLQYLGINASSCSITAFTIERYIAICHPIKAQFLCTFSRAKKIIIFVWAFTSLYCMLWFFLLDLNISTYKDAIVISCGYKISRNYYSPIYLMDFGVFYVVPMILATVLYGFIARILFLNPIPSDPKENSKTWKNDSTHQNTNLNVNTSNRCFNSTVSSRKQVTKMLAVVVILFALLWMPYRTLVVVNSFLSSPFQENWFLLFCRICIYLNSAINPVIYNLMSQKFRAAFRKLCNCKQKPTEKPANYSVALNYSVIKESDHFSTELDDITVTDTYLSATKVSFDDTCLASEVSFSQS", "experiment": "qHTS for Small Molecule Agonists and Allosteric Enhancers of Human TRH Receptor: Primary Screen for Agonists; further: 0% is about no effect.", "conditions": "TRHR cells, calcium flux fluo-8, FDSS agonist mode; at 2 µM; active compounds read high", "from_the_text": "NIH Chemical Genomics Center [NCGC] NIH Molecular Libraries Probe Centers Network [MLPCN] MLPCN Grant: MH089816-01 Assay Submitter (PI): Marvin Gershengorn This project aims to identify small drug-like molecules that activate (agonists) the thyrotropin releasing hormone (TRH) receptor (TRHR) or enhance its TRH-stimulated activity (allosteric enhancers). TRHR, a drug-accessible cell surface receptor expressed in specific brain regions, and its ligand TRH have been implicated in several central nervous system disorders, including depression and anxiety. Small molecule TRHR agonists or allosteric enhancers that are metabolically stable and able to cross the blood-brain barrier might serve as probes to elucidate the roles of brain TRH receptors in animal models, and might be valuable as lead compounds for the development of drugs to treat patients with central nervous system disorders. Upon TRHR-Gq activation in TRHR cells, intracellular calcium is released from stores in the endoplasmic reticulum. […] This primary screen measures compound-induced activation of calcium release.\nFor the HTS assay freshly prepared cells are plated at a density of 2000/well in 3 ul of complete DMEM medium containing 10% serum in 1536-well plates and cultured over night at 37 C in a humidified incubator with 5% CO2. The next day, 2 ul of a no wash calcium dye (ABD Bioquest) was added to the cells and plates were incubated at room temperature for 1 hour. For the assay, assay plates were loaded into the FDSS kinetic plate reader. A 10 cycle (1 second/cycle) baseline measurement is taken and then the FDSS online 1536 pintool delivers 23 nl of compound library (as well as TRH controls) to the plate. The plate is measured for kinetically at 1 cycle/sec for 180 seconds and is considered to be the agonist portion of the assay (eg, compounds which activate a positive calcium response during this portion are flagged as potential agonists). Following the 180 second read, 1 ul of either an EC20 (positive modulation assay) is delivered by an onboard pipette head. Measurements are taken kinetically for an additional 180 seconds. TRHR FDSS Screening Protocol 1. Reagent, 3 uL 2000 cells/well 1536 TC treated Black plate in media containing 10% FCS 2. Time, 18 hours, 33.5C 5% CO2 (cells grown at 37C) 3. Reagent, 2 uL ABD fluo-8 Ca dye 4. Time, 30 min-1.5hrs hours, Room temp (6 plates/batch) 5. Detector, EX 480/EM 530C, FDSS 10 cycles baseline (1sec/cycle) 6. Compound, 23 nL of stock solution from library 7. Detector, EX 480/EM 530C, FDSS […] (1sec/cycle) Agonist mode 8. Compound, 1 ul EC20 of TRH made up in HEPES HBSS, 10 nM final 9. Detector, EX 480/EM 530C, FDSS 100 cycles (1sec/cycle) Potentiator mode", "values": [{"smiles": "CCOC(=O)c1ccc(-c2ccc(/C=C(\\C#N)C(=O)Nc3ccc(C)cc3)o2)cc1", "activation": "1.6%"}, {"smiles": "COc1cc(C(=S)NCc2ccccc2)cc(Br)c1O", "activation": "-0.891%"}, {"smiles": "CSc1ccc(NC(=O)Cn2nnnc2-c2ccccc2F)cc1", "activation": "0.477%"}, {"smiles": "COc1ccccc1NC(=O)CSc1oc(-c2ccco2)nc1S(=O)(=O)c1ccc(Br)cc1", "activation": "-0.526%"}, {"smiles": "N#C/C(=C\\c1ccccc1F)c1nc2ccccc2c(=O)[nH]1", "activation": "3.32%"}, {"smiles": "CCOC(=O)c1ccc2[nH]c3c(c2c1)CCCC3NC=O", "note": "(stereo unspecified)", "activation": "0.37%"}, {"smiles": "C/C(=C/c1ccccc1)C(=O)N1CCN(c2ccccc2)CC1", "activation": "-0.0779%"}, {"smiles": "O=C(/C=C(O)/C=C/c1ccc(O)cc1)/C=C/c1ccc(O)cc1", "activation": "150% (active)"}, {"smiles": "C=CCSc1nnc(N2C(=O)C(O)=C(C(=O)c3ccco3)C2c2ccc(F)cc2)s1", "note": "(stereo unspecified)", "activation": "48.4% (active)"}, {"smiles": "O=C(CSc1nc(C2CC2)nc2ccccc12)Nc1ccc2c(c1)OCCO2", "activation": "-1.49%"}, {"smiles": "Cc1ccc(Cl)cc1N1CCN(C(=O)c2cn(C)c3ccc(S(=O)(=O)N(C)C4CCCCC4)cc3c2=O)CC1", "activation": "-1.19%"}, {"smiles": "COc1cccc2cc(-c3nc(Cl)c4c5c(sc4n3)CC(C)CC5)c(=O)oc12", "note": "(stereo unspecified)", "activation": "0.639%"}, {"smiles": "CCOC(=O)c1c(S(=O)(=O)N2CCC(C(=O)NCc3ccccc3OC)CC2)c(C)n(C)c1C", "activation": "-0.102%"}, {"smiles": "COc1ccc(-c2nc(Cn3c(=O)cc(C)c4c(C)nn(-c5ccccc5)c43)c(C)o2)c(OC)c1", "activation": "0.643%"}, {"smiles": "COc1cc(/C=C(\\C#N)c2nc3c(s2)CC(C)CC3)ccc1O", "note": "(stereo unspecified)", "activation": "38.3% (active)"}, {"smiles": "O=C(NCCCCc1ccccc1)C1CC(c2ccc([N+](=O)[O-])cc2)=NO1", "note": "(stereo unspecified)", "activation": "-1.16%"}, {"smiles": "COc1cccc(-c2ccc3c(c2)S(=O)(=O)c2cccc(C(=O)O)c2C3=O)c1OC", "activation": "0.018%"}, {"smiles": "CCN1/C(=C\\c2ccc3ccccc3[n+]2CC)Sc2cc(C)ccc21", "activation": "34.6% (active)"}, {"smiles": "COc1cccc(N2CCN(S(=O)(=O)c3ccc4c(c3)CCCN4C(C)=O)CC2)c1", "activation": "-0.749%"}, {"smiles": "COc1ccc(Cn2c(=O)c3oc4ccccc4c3n(CC(=O)Nc3ccc(F)cc3F)c2=O)cc1", "activation": "1.15%"}, {"smiles": "CCOC(=O)CNC(=O)c1cc2c(=O)n3cccc(C)c3nc2s1", "activation": "-0.701%"}, {"smiles": "N#Cc1nc(Nc2cc(F)cc(Cl)c2)nc(NC2CCCC2)n1", "activation": "1.3%"}, {"smiles": "CC1=C(c2ccc(F)cc2)S(=O)(=O)N=C1N1CCC(C(=O)NCCc2ccccc2C)CC1", "activation": "0.06%"}, {"smiles": "Cc1cc2c(s1)c1cnn(Cc3c(F)cccc3Cl)c(=O)c1n2C", "activation": "-0.043%"}, {"smiles": "Cc1ccc(CNC(=O)c2cccc3c2C(=O)c2ccc(N4CCC(C)CC4)cc2S3(=O)=O)cc1", "activation": "86.3% (active)"}, {"smiles": "CCc1ccccc1NC(=O)c1sc2nc3c(cc2c1N)CN(Cc1ccccc1)CC3", "activation": "0.215%"}, {"smiles": "COc1cccc(C(=O)c2sc3nc(-c4ccccc4)cc(C(F)(F)F)c3c2N)c1", "activation": "106% (active)"}, {"smiles": "Cc1nn(C(C)C(=O)NCCc2ccccc2)c(=O)c2c1sc1ccccc12", "note": "(stereo unspecified)", "activation": "-0.291%"}, {"smiles": "CC(NC(=O)CCc1cn(Cc2ccccc2Cl)c2ccccc12)c1ccccc1", "note": "(stereo unspecified)", "activation": "0.58%"}, {"smiles": "O=C(/C=C/c1ccc(N2CCOCC2)cc1)c1ccccc1", "activation": "42.4% (active)"}, {"smiles": "Cc1noc(/C=C/N(C)C)c1S(=O)(=O)N1CCCC(C(=O)Nc2cccc(F)c2)C1", "note": "(stereo unspecified)", "activation": "-0.115%"}, {"smiles": "CC(=O)Nc1c(C)nn(-c2ccccc2)c1N1CCC(C(=O)Nc2cc(Cl)ccc2C)CC1", "activation": "-0.0803%"}, {"smiles": "Cc1ccccc1C(=O)NCc1nc(-c2ccc(Cl)cc2)no1", "activation": "-0.152%"}, {"smiles": "CCOC(=O)CC1C(=O)NCCN1c1nc2c(C)cccn2c(=O)c1/C=C1\\SC(=S)N(C(C)CC)C1=O", "note": "(stereo unspecified)", "activation": "52.4% (active)"}, {"smiles": "Cc1cccc(C(=O)NCc2nnc(SC(C)C(=O)Nc3nnc(C)s3)n2C)c1", "note": "(stereo unspecified)", "activation": "-0.0214%"}, {"smiles": "C=CCC1=C/C(=C\\c2c(N)n3nc(CC(=O)N4CCOCC4)sc3nc2=O)C=C(OC)C1=O", "activation": "162% (active)"}, {"smiles": "Oc1c(C(c2ccc(F)cc2)N2CCN(Cc3ccccc3)CC2)sc2nc(-c3ccco3)nn12", "note": "(stereo unspecified)", "activation": "-0.524%"}, {"smiles": "CCCNC(=O)C(CC)n1nc(CC)n2c(cc3oc(C)cc32)c1=O", "note": "(stereo unspecified)", "activation": "0.892%"}, {"smiles": "O=[S+]([O-])(c1ccc2c(c1)OCCO2)N1CCN([S+](=O)([O-])c2c(Cl)cc(Cl)cc2Br)CC1", "activation": "-1.11%"}, {"smiles": "CCOc1ccc(/C=C(\\C#N)c2nc3ccccc3c(=O)[nH]2)cc1OC", "activation": "2.27%"}, {"smiles": "CCCC12CN3CC(CCC)(CN(C1)C3c1c[nH]c3ccc(OC)cc13)C2=O", "note": "(stereo unspecified)", "activation": "2.39%"}, {"smiles": "CCc1ccccc1NC(=O)CCOc1ccccc1", "activation": "0.744% and -1.55%"}, {"smiles": "CCc1cccc(NC(=O)CN(c2ccc(C)c(C)c2)S(=O)(=O)c2ccsc2C(=O)OC)c1", "activation": "0.768%"}, {"smiles": "CCOC(=O)c1cc(-c2ccc(OC)c(S(=O)(=O)Nc3ccc(OC)cc3OC)c2)on1", "activation": "1.19%"}, {"smiles": "CC1CCCN(c2csc3ccc(F)cc3c2=O)C1", "note": "(stereo unspecified)", "activation": "0.824%"}, {"smiles": "O=C(Nc1ccc(O)c(-c2nc3ccccc3o2)c1)c1ccc(-c2cccc(Cl)c2)o1", "activation": "0.235%"}, {"smiles": "Cc1ccc(C2c3[nH]c4ccccc4c3CCN2C(=O)c2cccc(C)c2)cc1", "note": "(stereo unspecified)", "activation": "0.132%"}, {"smiles": "CCOC(=O)C1CCN(c2nc3c(S(=O)(=O)c4ccc(CC)cc4)nnn3c3ccc(Cl)cc23)CC1", "activation": "0.759%"}, {"smiles": "CCN(CCCNC(=O)Cn1ncc2c([nH]c3ccccc32)c1=O)c1cccc(C)c1", "activation": "-0.233%"}, {"smiles": "Cc1cccc(NC(=O)N2CCC(CN3CCc4ccccc4C3)CC2)c1C", "activation": "-0.238%"}, {"smiles": "COc1ccccc1CNC(=O)NCc1noc2ccc(C)cc12", "activation": "-0.0554%"}, {"smiles": "Cc1ccccc1NC(=O)CN1C(=O)C(C)(C)c2ccccc21", "activation": "0.364%"}, {"smiles": "Cc1ccc(C)c(Cn2c(=O)n(CCC(=O)NCc3ccc4c(c3)OCO4)c(=O)c3sccc32)c1", "activation": "-0.659%"}, {"smiles": "CCN(CC)CCNC(=O)Cn1ncc2c3ccccc3n(Cc3ccccc3C)c2c1=O", "activation": "1.76%"}, {"smiles": "CCOc1ccc(NC(=O)c2cnn(-c3ccccc3)c2-n2cccc2)cc1", "activation": "-2.32%"}, {"smiles": "CCOc1ccc(CNC(=O)Cn2cc3c(n2)-c2c(oc(C(=O)N4CCCC4)c2C)CC3)cc1", "activation": "-0.1%"}]}]}
